Data taken from PubChem BioAssay (NCI).
The panel holds about 83,000 compounds, 20% with a hit somewhere; the sample as a whole holds those more often.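 Interpretation: 100, growth as untreated; towards 0, rising growth inhibition; 0, no net growth; 0 to -100, cell death. Compounds scoring below 10 were considered active.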 The source made the active and inactive calls.

What follows are compounds tested on NCI-H23 lung (assay: NCI-60 one-dose screen, 48 h (100 = growth as untreated, 0 = no growth, -100 = all killed)). Conditions: 10 µM unless noted.
Procedure: Growth inhibition of the NCI-H23 human Non-Small Cell Lung tumor cell line is measured as a screen for anti-cancer activity. Cells are grown in 96 well plates and exposed to the test compound for 48 hours. Compounds are tested at a single concentration, which is 10^-5 M for most compounds. The reported endpoint is percent growth (GI% or GIPRCNT), where numbers from 0 - 100% represent growth inhibition, and numbers from -100% - 0 represent cell death. For example, a value of 40 represents 60% growth inhibition. A value of 0 means no net growth occurred over the course of the experiment. A value of -40 indicates 40% of cells at the beginning of the experiment died by the end of the experiment. A value of -100 means all cells are dead at the end of the experiment.
NCI-60 Human Tumor Cell Lines Screen was performed using the standard one-dose NCI protocol, which is described in more detail at https://dtp.cancer.gov/discovery_development/nci-60/default.htm.
Compounds with GIPRCNT values below 10 were considered active. Activity score was based on GIPRCNT using the following formula: […]
Score is 0 for GIPRCNT values of 100 or above, 50 for GIPRCNT values of 0, and 100 for GIPRCNT values of -100.

Structure (SMILES)	growth
O=C(/C(=N/O)S(=O)(=O)c1ccccc1)c1cccs1	94.2% (inactive)
Cc1ccc(NC(=O)CSc2nnc3n(Cc4ccccc4)c(=O)c4c(C)c(C(N)=O)sc4n23)cc1	78.4% (inactive)
CC[N+](CC)(CCOCCOCC[N+](CC)(CC)Cc1ccc([N+](=O)[O-])cc1)Cc1ccc([N+](=O)[O-])cc1	99.2% (inactive)
c1cncc(CNc2ccccc2-c2nnc(Nc3ccc4c(c3)OCO4)o2)c1	18% (inactive)
Nc1ccc(C2=Nc3cccc4cccc(c34)S2)cc1	86.9% (inactive)
Cc1ccccc1NC(=O)c1cc2ccccc2cc1O	10.9% (inactive)
N#Cc1c(N2CCOCC2)nc2sc3cc(Cl)ccc3n2c1=N	88.2% (inactive)
CCCCn1c(Cc2ccc(Cl)cc2)nc2cc(OC)c(OC)cc2c1=O	74.6% (inactive)
C=CCOc1ccc2c(c1)CC[C@@H]1[C@@H]2CC[C@@]2(C)[C@H]1CC[C@]2(C)O	92.8% (inactive)
ClC1=C(Cl)C(Cl)=C(Cl)C1=Cc1ccc(Cl)cc1	33.1% (inactive)
O=C(Nc1nc2ccccc2s1)c1cc(-c2ccc(F)cc2)n2nc(-c3ccccc3)cc2n1	68.7% (inactive)
O=C(/C=C/c1cc2ccccc2[nH]c1=O)c1ccc(Cl)cc1	25.7% (inactive)
CN(C)c1ccc2[nH]c3c(C(N)=O)cc(=O)c(=O)c=3oc2c1	34.9% (inactive)
CCCCSc1cc(C)nc(N)n1	95.9% (inactive)
c1coc([C@@H]2C[C@@H]3Cc4ccc5ccccc5c4N2O3)c1	94.3% (inactive)
O=C1CC(C(F)(F)F)=NN1C(=O)c1nn(-c2ccc(Cl)cc2)cc1O	101% (inactive)
CN1C(=O)C(=Cc2cn(Cc3ccccc3)c3ccc(Br)cc23)C(=O)N(C)C1=O	105% (inactive)
C[C@]12CC[C@@H]3c4ccc(O)c([N+](=O)[O-])c4CC[C@H]3[C@@H]1CC[C@@H]2NS(=O)(=O)c1ccc(C(F)(F)F)cc1	28% (inactive)
Cc1[nH]n(C(N)=S)c(=O)c1N=Nc1ccc(F)c(Cl)c1	102% (inactive)
C[N+]1(CCc2ccccc2)CCC(CCC2CC[N+](C)(CCc3ccccc3)CC2)CC1 (stereo not given)	87.4% (inactive)

Structure (SMILES)	growth
COc1ccc(C2CC(c3ccc(OC)c(OC)c3)=NN2C(=O)c2cc(OC)c(OC)c(OC)c2)c(OC)c1 (stereo not given)	92.6% (inactive)
COc1cc(/C=C2\COc3ccc(O)cc3C2=O)cc(OC)c1	93.8% (inactive)
COc1cc2c(c(OC)c1OC)CCc1cnoc1-2	104% (inactive)
N#Cc1c2ccccc2c2n1-c1ccccc1OC(c1ccccc1)C2=O (stereo not given)	22.6% (inactive)
COc1ccc(CCN2CCCN3C2=Nc2ccccc2S3(=O)=O)cc1	28.8% (inactive)
CC1=NN(c2ccccc2Cl)C(=O)/C1=C\c1cn(S(=O)(=O)c2ccc(C)cc2)c2ccccc12	83.9% (inactive)
O=C(c1ccccc1)c1ccccc1Cl	100% (inactive)
Clc1cc(Cl)c(OCC#CI)cc1Cl	97.3% (inactive)
CCOC(=O)c1c2c(c(C)n1Cc1ccc(OC)cc1)-c1nc(N)ncc1CC2	125% (inactive)
Clc1ccc2c(Nc3ccc4oc(NCCN5CCCC5)nc4c3)ccnc2c1	88.7% (inactive)
N#CCCN(CCO)c1ccccc1	104% (inactive)
CCOC(=O)/C(=C/c1ccccc1)C(=O)c1ccccc1	82.4% (inactive)
O=C1NCC(Nc2ccc(Br)cc2Cl)C(=O)N1 (stereo not given)	100% (inactive)
CC1(C)OC(=O)C(=Cc2ccccc2Br)C(=O)O1	101% (inactive)
Cc1ccc(C=C2C(Cl)=C(Cl)C(Cl)=C2Cl)cc1	-57.5% (active)
CN(C(=O)c1ccccc1)N(C)C(=O)c1ccccc1	110% (inactive)
CN(CCOc1ccc(CC2SC(=O)NC2=O)cc1)c1ccccn1 (stereo not given)	99.7% (inactive)
O=C1Cc2cc(CCn3cncn3)c(Cl)cc2N1	24.1% (inactive)
COc1cc(C(=O)/C=C/c2cccnc2Nc2ccccc2)cc(OC)c1OC	-35.3% (active)
O=C(/C=C/c1cccnc1)NCCCCC1CCCN(C(=O)c2ccccc2)C1 (stereo not given)	70.1% (inactive)
